# Active and inactive are the calls of the source.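 The calls were made as follows: active = viability loss from added drug above about 55%, and viability with drug at most 40%, in both replicates (limit read from the data, passing the limit was not always enough); inconclusive = both conditions met in only one replicate; inactive = neither replicate meets both conditions.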
# Assay: MRP1 drug-resistance reversers in H69AR cells – cell-based, doxorubicin co-treatment, pilot screen (AID 601)
# Settings: H69AR cells + 2 uM doxorubicin, CellTiter-Glo, 72 h; at 10 µM; stronger effect = higher value
row,Structure (SMILES),differential viability (reversal)
1,O=C(CCN1CCOCC1)Nc1ccc2c(c1)CCC2,6.83% (inactive)
2,COc1ccccc1-c1nc(C(F)(F)F)c(OC)o1,10.3% (inactive)
3,Nc1c(C(=O)NCCN2CCOCC2)c2nc3ccccc3nc2n1-c1ccc2c(c1)OCO2,-8.75% (inactive)
4,COc1cccc(C(=O)Nc2ccc(NC(=O)C(C)(C)C)cn2)c1,2.62% (inactive)
5,CCOC(=O)N1CCN(C(=O)Nc2ccc3oc(C)nc3c2)CC1,-0.96% (inactive)
6,CCOC(=O)c1nn(-c2sc(C(=O)OC)c(C)c2C(=O)OC)cc1O,3.34% (inactive)
7,CCOC(=O)C1=C(C)N(C)C(C)=C(C(=O)OCC)C1c1cccnc1,0.9% (inactive)
8,O=C(Nc1ccc2c(c1)OCO2)OCc1ccccc1,11.4% (inactive)
9,Cn1c(=O)[nH]c(=O)c2c1nc(NCCCn1ccnc1)n2Cc1cccc(Br)c1,8.09% (inactive)
10,Cn1c(=O)[nH]c(=O)c2c1nc(N1CCNCC1)n2Cc1cccc2ccccc12,2.38% (inactive)
11,COc1ccccc1N(CN1CCCC1=O)C(=O)c1c(F)cccc1Cl,-0.095% (inactive)
12,CCOC(=O)C1CCCN(C(=O)c2cccs2)C1 (stereo not given),15.4% (inactive)
13,CCCCn1c(SCc2cccnc2)nc2c1c(=O)n(C)c(=O)n2C,13.7% (inactive)
14,O=C(CCCNS(=O)(=O)c1ccccc1)NCc1ccco1,6.58% (inactive)
15,Cc1ccc(-c2[nH]nc3c2C(c2ccoc2)C(C#N)=C(N)O3)cc1C (stereo not given),0.74% (inactive)
16,CSc1nsc(SCC(=O)N2CCc3ccccc32)n1,4.61% (inactive)
17,Cc1ccc(NC(=O)CC2Nc3ccccc3NC2=O)cc1Cl (stereo not given),-17.1% (inactive)
18,COC(=O)c1c(C(=O)OC)n(CCCN)c2ccc(C)cc12,4.39% (inactive)
19,OCCn1c(CSc2nnc(-c3ccco3)n2-c2ccccc2)nc2ccc(Cl)cc21,3.29% (inactive)
20,Cc1c(O)c(CN2CCCC(C)C2)cc2c3c(c(=O)oc12)CCC3 (stereo not given),-2.96% (inactive)

row,Structure (SMILES),differential viability (reversal)
1,Clc1ccccc1-c1nnc2sc(-c3ccccn3)nn12,8.48% (inactive)
2,CCCn1c(=N)n(CCOc2ccc(OC)cc2)c2ccccc21,1.35% (inactive)
3,COC(=O)c1c(N)sc(C(=O)N2CCOCC2)c1C,6.62% (inactive)
4,CC(C(N)=O)N1C(=O)C2C3C=CC(C3)C2C1=O (stereo not given),10.4% (inactive)
5,Cn1c(-c2ccc(F)cc2)cnc1NCc1ccccc1,-15.4% (inactive)
6,O=C(CCCn1c(=O)c2sccc2n(CC(=O)NCc2ccco2)c1=O)NCc1ccco1,20% (inactive)
7,O=C(Cc1cccs1)NCc1ccc(F)cc1,5.21% (inactive)
8,CCCOc1ccc(C2C(C(=O)c3ccc(C)o3)=C(O)C(=O)N2Cc2cccnc2)cc1 (stereo not given),3.76% (inactive)
9,CCOC(=O)c1c(C)oc2ccc(O)c(CN(C)C)c12,3.6% (inactive)
10,O=c1ccn(Cc2ccccc2Cl)cc1,9.77% (inactive)
11,CC12C(=O)N(CCC(=O)O)C(=O)C1C1C=CC2C1 (stereo not given),-1.44% (inactive)
12,O=S(=O)(NCCc1ccncc1)c1cc(Br)ccc1F,13.4% (inactive)
13,COc1ccc2c(c1)C(=O)N(c1ccccc1OC)C(=O)C2,-8.61% (inactive)
14,CCn1nnc(NC(=O)c2ccccc2Br)n1,10.5% (inactive)
15,CN1CCCC(OC(=O)c2ccc3c(c2)OCCO3)C1 (stereo not given),19.1% (inactive)
16,CC(C)c1nnc(NC(=O)CCC(=O)NCc2ccc3c(c2)OCO3)s1,-1.39% (inactive)
17,O=C(O)c1ccc(-n2nc(C(F)(F)F)c3c2-c2ccoc2CC3)cc1,9.15% (inactive)
18,Nc1cc(C(=O)O)ccc1Nc1ccccc1,11.5% (inactive)
19,CCOc1ccc(OCc2cccc(C(=O)N3CCCC3)c2)cc1,6.89% (inactive)
20,O=C(O)CCc1ccc(-c2cccs2)n1NC(=O)c1ccco1,8.25% (inactive)

# Reference: PubChem BioAssay
